Screens from PubChem.
An excerpt weighted towards active compounds, which were near 12% of everything screened.
Sfp inh = inhibitors of Bacillus subtilis Sfp phosphopantetheinyl transferase; Biochemical Sfp PPTase activity, qHTS; Potency, µM, inactives show largest response in the series, negative = inhibition, actives largely listed as inhibitors; 310,000 compounds, 3.5% hits;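 also: the enzyme is Sfp with the accession as filed and its product quenches rhodamine fluorescence; 0% = enzyme reaction without inhibitor and -100% = no enzyme wells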
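Fluorescence-quenching assay: 15 nM Sfp-PPTase preincubated 15 min at room temperature with compound, then 5 uM rhodamine-CoA and 12.5 uM BHQ-2-labelled YbbR peptide added. Fluorescence (ex 525/em 598 nm) read at start and after 30 min; difference gives rate.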
ALDH1A1 inh = inhibitors of human aldehyde dehydrogenase 1A1 | Purified ALDH1A1, NADH fluorescence, propionaldehyde substrate | Potency, µM (series often up to 75.3 µM), without a hit: at the highest dose activity, negative = inhibition, hits mostly inhibitors | 220,000 compounds, 7.3% hits | AID 1030; active = well fitted inhibition curve with a large enough effect, not every such curve was filed as active; inconclusive = small, poorly fitted or top-dose-only effect, or another doubt; inactive = no such curve, though single readings can be large or run the other way;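 also: plate controls were no enzyme wells and a reference inhibitor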
Target sequence (P00352 whole entry, looked up): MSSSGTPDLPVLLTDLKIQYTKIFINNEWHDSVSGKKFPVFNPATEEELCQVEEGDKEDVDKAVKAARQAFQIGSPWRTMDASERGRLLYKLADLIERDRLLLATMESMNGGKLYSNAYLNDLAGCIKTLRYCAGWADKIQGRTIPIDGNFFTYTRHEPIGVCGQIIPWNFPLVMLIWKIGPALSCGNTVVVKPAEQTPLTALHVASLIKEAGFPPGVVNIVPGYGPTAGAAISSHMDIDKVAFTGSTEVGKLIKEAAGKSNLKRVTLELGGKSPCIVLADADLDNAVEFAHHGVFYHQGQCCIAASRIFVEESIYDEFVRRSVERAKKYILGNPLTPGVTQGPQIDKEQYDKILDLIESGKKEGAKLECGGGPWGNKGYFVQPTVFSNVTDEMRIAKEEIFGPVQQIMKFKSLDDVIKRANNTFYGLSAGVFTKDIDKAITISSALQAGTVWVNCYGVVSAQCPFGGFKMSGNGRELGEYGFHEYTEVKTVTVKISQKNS
Gal4-VP16 FLuc = inhibits Gal4-VP16 luciferase reporter, ROR gamma counter-screen; 310,000 compounds, 3.5% hits; AID 2546; Potency, µM (series often up to 53.6 µM), for inactives: top-dose activity, negative = inhibition, most hits filed as inhibitors; Drosophila S2 Gal4-VP16 UAS-luciferase, luminescence, 20 h;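 also: Gal4-VP16 expression switched on by copper sulfate through the metallothionein promoter; nearly all actives have a fitted effect of over 50% in size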
PLK1 PBD inh = inhibitors of human PLK1 polo-box domain binding. Plk1 PBD binding of FITC phosphopeptide, fluorescence polarization. Potency, µM, for the others: max response, negative = inhibition, usual class: inhibitors. 360,000 compounds, 2.8% hits; also: series mostly up to about 57 µM; nearly all actives have a fitted effect of over 65% in size
RORgamma inh = ROR gamma (mouse) transcription inhibition; P51450; Drosophila S2 Gal4-RORgamma UAS-luciferase reporter, 20 h; Potency, µM (doses to about 53.6 µM), inactives show at the top dose activity change, negative = inhibition, usual class: inhibitors; 310,000 compounds, 5.4% hits; also: nearly all actives have a fitted effect of over 60% in size
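Schneider cells (Drosophila), stable Gal4 DBD–ROR gamma + UAS-luc; 1 hr cmpd preincubation; Cu2+ induction 700 uM final; 20 hr ambient; luminescence.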
TbPYK confirm = Trypanosoma brucei pyruvate kinase inhibition, cherry-pick confirmation | shares compounds with PLK1 PBD inh | recombinant TbPYK, Kinase-Glo ATP luminescence | Potency, µM (doses to about 76.9 µM), without a hit: top-dose activity change, negative = inhibition, usual class: inhibitors | 890 compounds, 67% hits | AID 720569; also: nearly all actives have a fitted effect of over 70% in size
TbPYK orthogonal = orthogonal confirmation of Trypanosoma brucei pyruvate kinase inhibitors; 890 compounds, 62% hits; shares compounds with PLK1 PBD inh; recombinant TbPYK, ADP-Glo luminescence, 60 min; Potency, µM (highest dose often 76.9 µM), for the others: at the highest dose activity change, negative = inhibition, hits mostly inhibitors; also: nearly all actives have a fitted effect of over 75% in size
* marks the source's active call; other numbers are inactive results; ? = inconclusive; · = no result shown; [ ] = dose if it differs, or a comment. Unless noted, calls follow the shape of the dose curve; as a rule, active = well fitted curve in the direction sought with a large enough effect; inconclusive = small, poorly fitted or top-dose-only effect, or another doubt; inactive = no such curve, though single readings can be large; an effect the other way counts as inactive or inconclusive. Unless noted, % is scaled to controls: 0 for no effect and ±100 for the full control effect; potency is read from the fitted curve at half-maximal effect.

SMILES	Sfp inh	ALDH1A1 inh	Gal4-VP16 FLuc	PLK1 PBD inh	RORgamma inh	TbPYK confirm	TbPYK orthogonal
COc1ccc(Oc2ncc3nc(-c4ccc(OC)cc4)c(=O)n(C4CC4)c3n2)cc1	19.9%	?	-7.5%	·	-33.8%	·	·
Cc1nnc(NC(=O)c2c(-c3ccccc3Cl)noc2C)s1	12.3%	-1.5%	-12.4%	-6.2%	?	·	·
COc1ccc(C(=O)N/N=C/c2ccc(N3CCOCC3)o2)cc1OC	3.55µM*	?	7.3%	-13.7%	?	-6.7%	?
CC(=O)Nc1ccc2c(c1)Cc1cc(N3C(=O)C=CC3=O)ccc1-2	·	·	·	2.99µM*	·	8.91µM*	6.31µM*
O=C(Nc1ccc2c(c1)OCO2)c1csc([C@H]2C[C@H](O)[C@@H](CO)O2)n1	·	·	·	-1.4%	·	·	·
Cn1c2ccccc2c2ccc3c(c21)C(=O)C=CC3=O	·	·	·	11.9µM*	·	-28.1%	-21.5%
COc1ccc(N2C3=C(CC4=C2CCCC4=O)C(=O)CCC3)cc1	-1.7%	?	-19.0%	21.2µM*	-25.1%	-6.9%	-23.2%
O=C1Nc2ccccc2C(=O)C1(Cl)Cc1ccccc1 (stereo not given)	17.8µM*	14.1µM*	?	1.19µM*	-12.3%	3.16µM*	12.6µM*
O=[N+]([O-])c1cnc(Sc2ccncn2)c([N+](=O)[O-])c1	·	·	·	1.19µM*	·	-90.3%	?
Cc1sc2ccccc2[n+]1CC(=O)O	2µM*	·	3.9%	?	-1.9%	3.55µM*	12.6µM*
Clc1cccc(N/N=C/c2ccc(N3CCOCC3)cc2)c1	8.2%	?	18.4%	-14.9%	28.5%	·	·
NC(=O)c1ccccc1NC(=O)C1CCCO1 (stereo not given)	2.5%	·	-6.1%	-8.8%	-2.6%	·	·
CN1CCCC(C)(C(=O)Nc2ccc(-n3cccc3)cc2)C1 (stereo not given)	·	·	·	4.1%	·	·	·
CC(=S)/C=C1\Sc2ccccc2N1C	44.7µM*	?	10µM*	26.7µM*	5.01µM*	?	14.1µM*
COC(=O)c1sccc1NC(=O)Nc1ccc(F)cc1	6.3%	·	23.7%	4.1%	?	?	-4.2%
CN(C)c1ccc(/C=C/c2ccc3c4ccccc4ccc3[n+]2-c2ccccc2)cc1	14.1µM*	12.6µM*	?	-15.0%	1.41µM*	31.6µM*	7.3%
Cc1cc(N2CCOCC2)ccc1/C=C1/SC(=O)NC1=O	-22.0%	-11.2%	-0.2%	-11.0%	0.9%	?	39.8µM*
O=C(CN1CCN(c2ccc(O)cc2)CC1)Nc1cc(S(=O)(=O)N2CCCC2)ccc1Cl	44.7µM*	14.1µM*	-7.0%	-10.8%	?	20µM*	31.6µM*
O=C1NC(c2cccs2)Nc2sc3c(c21)CCCC3 (stereo not given)	44.7µM*	?	7.4%	?	10.1%	-18.1%	-20.3%
CCOC(=O)CNC(=O)CSc1nnc(-c2ccco2)n1Cc1ccco1	-8.0%	?	3.1%	-4.8%	-10.5%	3.55µM*	14.1µM*
COC(=O)c1scc(C)c1S(=O)(=O)Nc1ccc(C)cc1	50.1µM*	·	-16.7%	?	?	5.62µM*	3.98µM*
O=C(CN1CCN(c2ccc(O)cc2)CC1)Nc1ccccc1C(=O)NCCc1ccccc1	·	·	·	3.5%	·	2.51µM*	5.01µM*
O=C(NCC1CCCO1)c1sc(=S)n2c1[nH]c(=O)c1ccc(C(=O)N3CCCCC3)cc12 (stereo not given)	-8.9%	?	-1.7%	-19.2%	?	?	?
O=C(O)[C@H]1CN(CCCP(=O)(O)O)CCN1	8.1%	0.1%	-14.9%	·	4.7%	·	·
Cn1c(=O)c(-c2ccc(F)cc2)nc2cnc(OCc3ccccc3)nc21	-0.5%	?	1.9%	·	-1.9%	·	·
SMILES	Sfp inh	ALDH1A1 inh	Gal4-VP16 FLuc	PLK1 PBD inh	RORgamma inh	TbPYK confirm	TbPYK orthogonal
Cc1ccc(C(=O)NCCNC(=O)c2ccco2)cn1	27.4%	·	1.6%	-5.1%	-33.2%	·	·
N[C@@H](Cc1nn[nH]n1)C(=O)O	·	5.5%[13.5 µM]	·	·	·	·	·
CC1(C)CC(=O)C(CSC(=O)c2ccccc2)C(=O)C1	·	·	·	9.47µM*	·	5.62µM*	14.1µM*
CC(C)CN(C(=O)Cn1c(C(F)(F)F)nc2ccccc21)c1c(N)n(Cc2ccccc2)c(=O)[nH]c1=O	·	·	·	2.5%	·	·	·
COCCN(CC(=O)NC1CCCCC1)C(=O)/C=C/C(=O)c1ccc(OC)cc1O	-0.3%	6.2%	3.6%	21.2µM*	-7.4%	7.08µM*	12.6µM*
CC(=O)N1CCOc2ccc(S(=O)(=O)N3CCC(C(=O)NCc4ccc(Cl)cc4)CC3)cc21	·	·	·	7.3%	·	·	·
CN(C)c1ccc(Cc2cc3c(O)ccc(O)c3cc(Cc3ccc(N(C)C)cc3)c2=O)cc1	·	·	·	0.947µM*	·	3.55µM*	3.55µM*
COc1ccc(OC)c(NC(=S)NCc2ccc(S(N)(=O)=O)cc2)c1	-12.0%	?	21.9%	?	14.5%	·	·
C[C@@H](NC(=O)[C@@H]1CCCN1C(=O)[C@@H]1CCCN1C(=O)c1cccc(Cl)c1)c1ccccc1	·	·	·	-6.3%	·	·	·
CSc1ncnc2c1ncn2CCCNCc1ccccn1	·	·	·	-2.6%	·	·	·
CC1COC(=O)O1 (stereo not given)	-0.3%	·	-5.7%	·	-0.4%	·	·
O=C(NNc1ccccc1)c1ccc(Cl)c(Cl)c1	·	·	·	-4.4%	·	·	·
C#CCOCCOCCOCCNc1nc(N2CCOCC2)nc(N2CCN(C(=O)[C@H](Cc3cc4ccccc4[nH]3)n3cc([C@@H](N)CC(C)C)nn3)CC2)n1	-22.2%	-6.1%	4.3%	-0.2%	-24.8%	·	·
O=C1C(=Cc2ccccc2O)SC(=S)N1CCCN1CCOCC1	·	·	·	2.67µM*	·	3.98µM*	3.16µM*
O=S(=O)(NCCC1=CCCCC1)c1cccc(S(=O)(=O)N2CCOCC2)c1	14.5%	10µM*	?	2.67µM*	-31.3%	-0.5%	-6.0%
Oc1c(CN2CCOCC2)cc(CN2CCOCC2)c(O)c1CN1CCOCC1	·	·	·	1.68µM*	·	1.41µM*	?
Cn1nc(-c2ccc(Cl)cc2)cc1NC(=O)CCCC(=O)O	11.8%	5.9%	-2.8%	1.3%	1.2%	·	·
Cn1c2ccccc2c2cnn(CC(=O)Nc3ccc(Cl)cc3)c(=O)c21	-1.0%	·	5.3%	-5.2%	1.2%	·	·
COc1ccc(C(=O)Nc2ccc(N3CCCC3)cc2)cc1OC	-8.0%	·	13.8%	3.9%	?	?	-24.7%
CCCC(C)c1nnc(NC(=O)c2cc(C(=O)OC)cc([N+](=O)[O-])c2)s1 (stereo not given)	14.1µM*	7.94µM*	15.8µM*	5.97µM*	10µM*	3.55µM*	14.1µM*
O=C(Cc1cccc(NC(=O)C2CCCN(C(=O)CCc3ccccc3)C2)c1)Nc1ccc(C(=O)N2CCOCC2)cc1 (stereo not given)	·	·	·	-18.0%	·	·	·
